Reference: PubChem BioAssay
Active and inactive are the calls of the source.

Assay: plasmodial surface anion channel blockers, osmotic lysis – cell-based, P. falciparum Indochina, OD700, 1 h, primary screen (AID 1154)
Settings: P. falciparum Indochina infected RBC osmotic lysis, higher = more signal, called active from +8 up or from −8 down

z-score, inactive:
COc1cc(CO)cc(I)c1O[C@H]1C=C(C(=O)NCCO)C[C@@H](N(CC2CCCCC2)C(=O)c2cc3ccccc3oc2=O)[C@@H]1O 2.5
C=CCC(OC(C)=O)[C@@H]1[C@@H](N(Cc2ccc(-c3ccccc3)cc2)C(=O)c2ccc(-c3ccccc3)cc2)c2cc(OCCCO)ccc2N1C(=O)Cc1ccc(OC)cc1 (some centres undefined) 0.572
CC(=O)NCCCC[C@@H]1NC(=O)[C@H]2C[C@@H](C(=O)NCCCCCCN(C)C)[C@@H](c3ccc(O)cc3)N2C1=O 1.32
Cc1ccc(S[C@]2(C(=O)NC(C)C)CC(=O)N(C3Cc4ccccc4C3)[C@@H]2c2ccc(CO)cc2)cc1 2.26
Cc1ccc(N2C(=O)c3ccccc3[C@](C)(C(=O)NCC(C)C)[C@@H]2c2ccc(CO)cc2)nc1 1.84
O=C(CS)NCCCCCCNC(=O)[C@@H]1C[C@@H]2C(=O)N[C@@H](Cc3ccccc3)C(=O)N2[C@@H]1c1ccc(O)cc1 6.26
COc1ccc([C@H]2C[C@H]3C(Br)=C[C@]2(OC)C(=O)[C@]32CO2)cc1 0.262
C=C(C(=O)CC[C@H](OC(=O)c1ccccc1-c1ccccc1C(=O)O)c1ccc(CO)o1)C(C)C 2.22
CCOC(=O)C1=CC[C@@H](c2ccc(-c3ccc(OCc4ccccc4)cc3)c(OC)c2)N(S(=O)(=O)c2ccc(C)cc2)[C@H]1c1ccccc1 2.67
CC(c1ccccc1)C(O)C1C=CC2C(=O)N(C)C(=O)C2N1N(c1ccccc1)c1ccccc1 (centres undefined) 1.02
C=C(CCCC)C(=O)CC[C@@H](OC(C)=O)c1ccccc1OCCO 4.13
CC(=O)NCCCC[C@@H]1NC(=O)[C@H]2C[C@@H](C(=O)NCCCCCCN(C)C)[C@@H](c3cccc(OCCO)c3)N2C1=O 2.81
CCCC=C(CCC)[C@@H](NS(=O)(=O)c1cccc(C(F)(F)F)c1)c1ccc(C(=O)OC)cc1 -0.82
NC(=O)NCC#Cc1ccc2c(c1)[C@]1(C(=O)N2)[C@H](C(=O)N2CCCCCCC2)[C@H]2C(=O)O[C@H](c3ccccc3)[C@H](c3ccccc3)N2[C@@H]1c1ccccc1OCCO 0.833
C#CCNC(/C=C/c1ccccc1)CO (centres undefined) -0.181
O=C1C2C=CC(C(O)C(c3ccccc3)c3ccccc3)N(Nc3ccc([N+](=O)[O-])cc3)C2C(=O)N1c1ccccc1 (centres undefined) 5.98
C=C(CCCC)/C(=C/C[C@@H](OC(=O)c1ccncc1)c1ccc(CO)o1)c1cnc2ccccc2c1 7.06
CCc1cccc(NC(=O)O[C@H]2[C@H](OC(=O)Nc3ccccc3)[C@@H](OC(=O)Nc3ccccc3)[C@@H](OC)O[C@@H]2CO)c1 5.28
C#C[C@H](O[Si](C#Cc1ccccc1)(C(C)C)C(C)C)c1ccccc1 0.876
CCOC(=O)C1=CC[C@@H](c2ccccc2)N(S(=O)(=O)c2ccc(C)cc2)[C@H]1C 3.28
Cc1ccc(S[C@]2(C(=O)NC3CC3)CC(=O)N(Cc3cc(C(F)(F)F)cc(C(F)(F)F)c3)[C@@H]2c2ccc(CO)cc2)cc1 1.21
Cc1ccc(S(=O)(=O)N2[C@@H](c3ccccc3)C(C(=O)O)=CC[C@H]2c2ccccc2)cc1 0.432

z-score, active:
C=C(CCCC)/C(=C/C[C@@H](OC(=O)c1ccncc1)c1cccc(OCCO)c1)c1cc(C(=O)OC)ccc1OC 21
[N-]=[N+]=NCc1ccccc1C[C@]1(C(=O)N2CCCCC2)N=C(c2ccc(OCCCO)cc2)O[C@H]1c1ccccc1CN=[N+]=[N-] 16.1
C=C(CCCC)/C(=C/C[C@H](OC(=O)c1ccncc1)c1cccc(OCCO)c1)c1cc(C(=O)OC)ccc1OC 21.6
C=C(CCCC)C(=O)CC[C@@H](OC(=O)c1cccnc1)c1cccc(OCCO)c1 26.7
COC(=O)c1ccc(C#CC(NP(=O)(c2ccccc2)c2ccccc2)c2ccccc2)cc1 (centres undefined) 10.2
C=C[C@H](OC)[C@@H](OC(=O)Nc1ccc(SC)cc1)c1ccc(O)c(F)c1 25.5
O=C(NCc1ccccc1)[C@@]1(Cc2ccccc2)COC(c2ccc(OCCCO)cc2)=N1 29.5
[N-]=[N+]=NCc1ccccc1[C@H]1OC(c2ccc(OCCCO)cc2)=N[C@@]1(Cc1ccccc1N=[N+]=[N-])C(=O)NCc1ccccc1 28.3
C=CC[C@]1(C(=O)N2CCCCC2)N=C(c2ccc(OCCCO)cc2)O[C@H]1c1ccccc1N=[N+]=[N-] 35.8
O=C(N1CCCCC1)[C@@]1(CCS(=O)(=O)c2ccccc2)N=C(c2ccc(OCCCO)cc2)O[C@H]1c1ccccc1 30.1
CC(C)(C)OC(=O)CC[C@]1(C(=O)N2CCCCC2)N=C(c2ccc(OCCCO)cc2)O[C@H]1c1ccccc1 24
N#Cc1ccc(NN2C(C(O)CCc3ccccc3)C=CC3C(=O)N(c4ccccc4)C(=O)C32)cc1 (centres undefined) 11.9
